# Bioassay records deposited in PubChem by National Center for Advancing Translational Sciences (NCATS).
# Many of the other results were omitted from the sample, so hits are more common in it than they were.
# ClpP mod: qHTS Assay for Activators of ClpP. 1.9% of 340,000 active. purified B. subtilis ClpP, FRET peptide cleavage, 20 min. Potency, µM (titrated, usually from 57.5 µM), without a hit: at the top dose activity change, negative = active. ATP-dependent Clp protease proteolytic subunit (Bacillus subtilis (strain 168)), P80244; active = well fitted falling curve with a large enough effect; inconclusive = small, poorly fitted or top-dose-only effect; inactive = no such curve, though single readings can be large or run the other way; also: potency is read from the fitted curve at half-maximal effect; the source files actives as falling curves though it sought activators and does not explain the sign; nearly all actives have a fitted effect of over 65% in size
#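 Purified B. subtilis ClpP, 10 microg/mL final in Tris/HCl pH8 with KCl, BSA, glycerol and Tween-20, cleaved an Abz/nitrotyrosine-quenched decapeptide. Fluorescence (ex 320, em 430) was read at 0 and 20 min at room temperature. Delta was normalized to 5.8 microM ADEP and DMSO/no-enzyme controls.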
# mIDH1 inhibitor: blocks human mutant IDH1 R132H enzyme; Potency, µM (highest dose often 76.6 µM), inactives show top-dose activity change, negative = inhibition, usual class: inhibitors; 0.093% of 390,000 active; IDH1-R132H enzyme, NADPH consumption, diaphorase/resazurin fluorescence; also: potency is read from the fitted curve at half-maximal effect; % is scaled to controls: 0 for no effect and ±100 for the full control effect; nearly all actives have a fitted effect of over 65% in size
#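 IDH1-R132H (0.5 ug/mL dispensed) in pH 7.5 Tris buffer was preincubated 30 min with compound, then given a substrate mix of 0.016 mM NADPH and 2 mM alpha-KG for 80 min at room temperature; remaining NADPH was read by diaphorase/resazurin fluorescence.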
# LDHA block: blocks human lactate dehydrogenase A; P00338; AID 1347041; activity change, % (values are at about 110 or 230 µM); purified LDHA, NADH/diaphorase-resazurin fluorescence; hits give low values; 0.15% of 480,000 active; in the data active = activity change below about -30%; inconclusive = mostly about -25% to -30%;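 also: plate controls were DMSO wells for no effect and wells without enzyme for full effect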
#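 Human LDH5 at 2 nM final in Tris HCl pH 7.4 with 0.06 mM NADH and 0.2 mM pyruvate, reacted 5 minutes at room temperature. Remaining NADH coupled via diaphorase/resazurin; resorufin fluorescence read at 0 and 20 minutes, normalized to enzyme-free and DMSO wells.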
# ASM inhibitor: inhibitors of human secretory acid sphingomyelinase. placental ASM, HMU-PC fluorogenic substrate, 60 min. P17405. Potency, µM (highest dose often 57.5 µM), inactives show at the highest dose activity change, negative = inhibition, usual class: inhibitors. 0.006% of 340,000 active; also: potency is read from the fitted curve at half-maximal effect
# Target sequence (P17405 47-631 limits assumed): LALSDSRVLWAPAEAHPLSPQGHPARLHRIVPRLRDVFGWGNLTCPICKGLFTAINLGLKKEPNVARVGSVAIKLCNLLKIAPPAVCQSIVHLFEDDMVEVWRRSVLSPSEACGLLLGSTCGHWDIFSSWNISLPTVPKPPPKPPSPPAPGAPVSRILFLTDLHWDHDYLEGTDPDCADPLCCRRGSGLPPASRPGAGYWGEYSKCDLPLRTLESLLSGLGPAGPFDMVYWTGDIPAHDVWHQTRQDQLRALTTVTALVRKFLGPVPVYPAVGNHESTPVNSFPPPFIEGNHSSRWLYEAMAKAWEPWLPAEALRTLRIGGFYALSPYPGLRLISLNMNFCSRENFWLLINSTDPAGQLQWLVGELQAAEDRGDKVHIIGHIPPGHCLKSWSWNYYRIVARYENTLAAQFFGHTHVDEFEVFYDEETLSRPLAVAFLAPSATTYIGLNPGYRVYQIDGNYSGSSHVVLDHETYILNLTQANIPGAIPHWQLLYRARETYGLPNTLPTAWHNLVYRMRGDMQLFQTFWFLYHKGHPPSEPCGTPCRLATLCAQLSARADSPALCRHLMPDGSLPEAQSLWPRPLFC
#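 qHTS format. ASM enzyme prepared from human placenta hydrolyses the fluorogenic substrate HMU-PC0 (9 uM final) over 60 min at 37 °C after a 10 min compound preincubation.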
# RGS4 inh: human RGS4 inhibition; P49798; Transcreener GDP fluorescence polarization, RGS4-accelerated GTP hydrolysis; 0.039% of 390,000 active; Potency, µM (titrated, usually from 114 µM), inactives show at the highest dose activity change, negative = inhibition, hits mostly inhibitors; also: potency is read from the fitted curve at half-maximal effect; % is scaled to controls: 0 for no effect and ±100 for the full control effect; nearly all actives have a fitted effect of over 75% in size
#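 MLSMR compounds (23 nl, pin-transferred) preincubated 10 min at room temperature with a 500nM (2x) first reagent, then RGS4 at 900nM (2x) plus Transcreener GDP mix added; fluorescence polarization (620/688 nm) read before and after 90 min at 30 °C.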
# Mito fusion yeast: inhibitors of mitochondrial division or activators of mitochondrial fusion | S. cerevisiae fusion-defective mutant growth rescue, CellTiterGlo 48 h | Potency, µM (highest dose often 46.1 µM), for inactives: top-dose growth rescue (activation), actives largely listed as activators | 0.23% of 320,000 active | AID 485298; also: potency is read from the fitted curve at half-maximal effect; % of control where 0% means no effect; nearly all actives have a fitted effect of over 45% in size
#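 Luminescent cell viability in 1536-well qHTS format served as the measure of rescued growth in ts fusion-mutant S. cerevisiae cultured on non-fermentable YPEG for 48 hours at 37C.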
# Numbers without * were called inactive; i = inactive; ? = inconclusive; . = no result given; [ ] = remark or other dose. Unless noted, calls follow the shape of the dose curve; as a rule, active = well fitted curve in the direction sought with a large enough effect; inconclusive = small, poorly fitted or top-dose-only effect, or another doubt; inactive = no such curve, though single readings can be large; an effect the other way counts as inactive or inconclusive.
SMILES,ClpP mod,mIDH1 inhibitor,LDHA block,ASM inhibitor,RGS4 inh,Mito fusion yeast
Cc1ccc(S(=O)(=O)N2CCCCC2)cc1NC(=O)c1cc2ccccc2o1,-11%,3%,-2,0%,4%,19%
Cc1cccc(S(=O)(=O)c2c(N)n(Cc3ccco3)c3nc4ccccc4nc23)c1,6.3µM*,-5%,-8,i,?,5%
CCCc1ccc(S(=O)(=O)Nc2ccc(C)c(NS(C)(=O)=O)c2)cc1,.,-14%,0,0%,-7%,5.6µM*
CCn1cc(C(=O)O)c(=O)c2cc(OC)ccc21,32µM*,2%,13,-3%,-1%,-5%
Cc1ccc(S(=O)(=O)c2nc(-c3ccccc3Cl)oc2N(C)C)cc1,-14%,3%,1,.,-10%,8%
Cn1c(=O)cc(SCC(=O)N2CCCC2)c2ccccc21,28µM*,7%,-1,0%,-15%,2%
Cc1ccc(-c2cn3c(n2)sc2cc(C(=O)NCCC4=CCCCC4)ccc23)cc1,-19%,0%,-1,.,-12%,.
CCN1CCn2c3c(c4cc(C)ccc42)CCCC31 (stereo not given),28µM*,-1%,3,7%,16%,-8%
Cc1ccc(-c2ocnc2C(=O)Nc2ccc(Cl)cc2C)o1,.,.,1,.,.,.
COCCn1c(N)c(C#N)c2nc3ccccc3nc21,-2%,4%,23,i,0%,-8%
Cc1ccc(O)c(NC(=O)c2ccccc2-c2ccccc2C(=O)O)c1,25µM*,1%,-11,1%,1%,-2%
Cc1c(CC(=O)O)c(=O)oc2cc3occ(-c4ccc(F)cc4)c3cc12,1%,-3%,-42*,42%,13%,8%
Cc1ccc2c(c1)-c1c(c(C(=O)NCc3ccc(F)cc3)nn1C)CS2,.,.,2,.,.,.
CCCn1c(Cn2nnc(-c3ccc(F)cc3)n2)nc2cc(S(=O)(=O)N3CCOCC3)ccc21,.,.,16,.,.,.
COc1ccc2c(c1)N(S(=O)(=O)c1ccc(F)cc1)C(C)(C)C=C2C,.,.,1,.,.,.
CCOC(=O)c1c(-c2cccs2)csc1NC(=O)CNCCN1CCOCC1,.,.,.,.,.,-2%
Cc1c(C(=O)Nc2ccc(S(=O)(=O)N(C)C)cc2)oc2c(Cl)cccc12,.,.,6,.,.,.
CC(C)CNC(=O)c1c2c(nc3ccccc13)-c1ccccc1CC2,28µM*,0%,-3,-1%,22%,3%
COc1cc(NC(=O)CCC(=O)Nc2ccc3nc(N4CCOCC4)cc(C)c3c2)cc(OC)c1OC,25µM*,7%,1,i,5%,-4%
CCCC(=O)Nc1cccc(NC(=O)c2cccc([N+](=O)[O-])c2C)c1,11µM*,4%,-3,0%,11%,0%
N#CC1(C(=O)Nc2ccc(Cl)cc2)CCCC1,.,.,-5,.,.,.
CC(C)OC(=O)c1cc(C(=O)O)c(C(=O)OC(C)C)cc1C(=O)O,.,.,1,.,.,.
CCOc1ccc(C(=O)Nc2ccc3nc(SCC(=O)N4CCc5ccccc54)sc3c2)cc1,?,10%,-6,.,-15%,.
Clc1ccc(-c2nnc(-c3ccco3)nc2N2CCCCC2)cc1,2%,4%,2,-5%,?,11µM*
CN1CCC(=NNC(=O)C(=O)NC2CCCC2)CC1,32µM*,12%,-5,0%,-4%,-1%
SMILES,ClpP mod,mIDH1 inhibitor,LDHA block,ASM inhibitor,RGS4 inh,Mito fusion yeast
CCCCN(Cc1ccccc1)c1ccc(NS(=O)(=O)c2ccc(C(C)C)cc2)cc1C(=O)O,.,.,12,.,.,.
Cc1ccc(NC(=O)N2CCN(C3=Nc4ccccc4Oc4ccccc43)CC2)c(Cl)c1,.,.,4,.,.,.
Cc1ccccc1NC(=O)N(O)C1(C#N)CCCCC1,32µM*,-1%,0,-2%,5%,.
COc1ccc(C2CC(c3ccccc3)=NN2C(=O)COC(=O)c2cccnc2)cc1 (stereo not given),1%,12%,-4,0%,1%,19%
C=C(C)CN1CCC(CC(N)=O)CC1,.,.,-1,.,.,.
CC(NC(=O)c1cccs1)C1CCCO1 (stereo not given),28µM*,1%,-7,-3%,20%,2%
COc1cccc(C(=O)Nc2cc3c(cc2N2CCCC2)n(C)c(=O)n3C)c1,2%,4%,5,5%,-13%[11.4 µM],-12%
CCC(C)c1ccc2oc(-c3ccc(NC(=O)Cn4cnc5c(=O)n(C)c(=O)n(C)c54)cc3)nc2c1 (stereo not given),11µM*,-6%,-9,-4%,-38%[56.9 µM],8%
CC1(C)Cc2ccccc2C(NC(=O)c2ccc(Cl)cc2Cl)=C1C#N,.,.,4,.,.,.
COCCNc1nc(-c2ccccc2F)c2sc(-c3ccccc3)cc2n1,32µM*,.,-2,.,.,.
COc1ccc(CNC(=O)c2cnc3sc(N4CCOCC4)nn3c2=O)cc1,?,8%,-6,.,-19%,.
COc1ccc(S(=O)(=O)N(C(=O)c2ccncc2)c2ccc3oc4c(c3c2)CCCC4)cc1,-2%,6%,-3,-1%,-31%,11µM*
COc1ccc(-n2c(SCC(=O)Nc3ccccc3OC)nc(O)cc2=O)cc1,35µM*,2%,-12,7%,-7%,-1%
N#Cc1ccc(-c2ccc(OCC(=O)Nc3cccnc3)cc2)cc1,16µM*,0%,-10,4%,-35%,-2%
CCC(=O)Nc1c(-c2cc(=O)oc3ccc(C(C)C)cc23)oc2ccccc12,.,.,16,.,.,.
O=C(Nc1cc(Sc2ccccn2)cc([N+](=O)[O-])c1)c1ccc(Cl)cc1,-2%,3%,-1,-10%,8%,-1%
O=c1cc(CN2CCN(c3ccccc3F)CC2)c2c(ccc3ccccc32)o1,28µM*,.,-3,.,.,.
Cc1cccc(N(Cc2cc3ccc(C)cc3[nH]c2=O)S(=O)(=O)c2ccccc2)c1,25µM*,0%,-2,-6%,9%,4%
O=C(Nc1cccc(Cl)c1)N1CCN2C(=O)c3ccccc3C12c1ccccc1 (stereo not given),16µM*,-7%,-2,-11%,-19%[11.4 µM],3%
CC(=O)N1N=C(c2ccc(Br)cc2)CC1c1cn(C)c2ccccc12 (stereo not given),28µM*,-1%,7,9%,-10%,24%
O=C(Cn1c(-c2cccs2)cc2cc(Cl)ccc21)NCc1ccccc1,28µM*,-3%,-6,.,-14%,.
COc1ccc(CN2CCc3c([nH]c4ccccc34)C2)c(OC)c1C,28µM*,-2%,-10,6%,7%,-11%
